The values that follow come from PubChem BioAssay (NCATS).

The structures appear in SMILES notation. Records with an inconclusive call do not appear. Unmarked numbers belong to inactive results. Activity calls are given as the source filed them. Calls follow the shape of the dose curve; as a rule, active = well fitted inhibition curve with a large enough effect; inconclusive = small, poorly fitted or top-dose-only effect; inactive = flat fitted curve, though single readings scatter.

Test [1] is described as follows: qHTS profiling for inhibitors of Plasmodium falciparum proliferation (AID 504749). Also: nearly all actives have a fitted effect of over 60% in size.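 As to activity, negative = inhibition: 0% = DMSO vehicle and full inhibition = artemisinin control.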 As to conditions: P. falciparum in erythrocytes, SYBR Green DNA, 72 h. In outline:
(§1)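 SYBR Green fluorescence of parasite DNA, read after lysis and overnight dark incubation, measured growth over 72 h in erythrocyte culture at 0.3% parasitemia and 2.5% hematocrit. Data normalised to DMSO and 0.29 uM artemisinin, with plate-drift correction.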
In general terms: qHTS replaces the single test concentration by a dilution series.

Another test has as its system 3D7. The test is described as above. As to conditions: P. falciparum in erythrocytes, SYBR Green DNA, 72 h; series mostly up to 28.7 µM. In outline:
as §1

A further test deals with 7G8. The description is as above. As to conditions: P. falciparum in erythrocytes, SYBR Green DNA, 72 h; series mostly up to 28.7 µM. The procedure, abridged:
as §1

The subject of a further test is AA1029. The description is as above. As to conditions: P. falciparum in erythrocytes, SYBR Green DNA, 72 h; series mostly up to 28.7 µM. The procedure, abridged: as §1
A further test deals with AS120. Described as above. As to conditions: P. falciparum in erythrocytes, SYBR Green DNA, 72 h; series mostly up to 28.7 µM. In outline: as §1
The test system of the next test is ATS189. The test is described as above. The note with it: P. falciparum in erythrocytes, SYBR Green DNA, 72 h; series mostly up to 28.7 µM. The procedure, abridged: as §1
For the next test, the system named is ATS95. The description is as above. As to conditions: P. falciparum in erythrocytes, SYBR Green DNA, 72 h; series mostly up to 28.7 µM. The procedure, abridged:
as §1

Another test relates to C2A. Described as above. The note with it: P. falciparum in erythrocytes, SYBR Green DNA, 72 h; series mostly up to 28.7 µM. The procedure, abridged:
as §1

A further test deals with CP185. Described as above. The note with it: P. falciparum in erythrocytes, SYBR Green DNA, 72 h; series mostly up to 28.7 µM. In outline: as §1
Another test deals with CP191. The description is as above. As to conditions: P. falciparum in erythrocytes, SYBR Green DNA, 72 h; series mostly up to 28.7 µM. The procedure, abridged: as §1
The test system of the next test is CP192. The test is described as above. The note with it: P. falciparum in erythrocytes, SYBR Green DNA, 72 h; series mostly up to 28.7 µM. In outline:
as §1

The test system of the next test is CP194. Described as above. As to conditions: P. falciparum in erythrocytes, SYBR Green DNA, 72 h; series mostly up to 28.7 µM. In outline: as §1
A further test concerns CP201. Described as above. As to conditions: P. falciparum in erythrocytes, SYBR Green DNA, 72 h; series mostly up to 28.7 µM. In outline:
as §1

Another test deals with CP211. Described as above. As to conditions: P. falciparum in erythrocytes, SYBR Green DNA, 72 h; series mostly up to 28.7 µM. In outline:
as §1

The next test relates to CP217. The test is described as above. As to conditions: P. falciparum in erythrocytes, SYBR Green DNA, 72 h; series mostly up to 28.7 µM. The procedure, abridged: as §1
In a further test the test system is CP237. The description is as above. The note with it: P. falciparum in erythrocytes, SYBR Green DNA, 72 h; series mostly up to 28.7 µM. The procedure, abridged: as §1
The next test deals with CP215. The description is as above. As to conditions: P. falciparum in erythrocytes, SYBR Green DNA, 72 h; series mostly up to 28.7 µM. The procedure, abridged: as §1
For a further test, the system named is CP203. The test is described as above. As to conditions: P. falciparum in erythrocytes, SYBR Green DNA, 72 h; series mostly up to 28.7 µM. The procedure, abridged:
as §1

The mark [2] stands for this setting: at 12.8 µM (top of the series), parasite line A.
Where [3] appears, read: at 12.8 µM (top of the series), parasite line B.
Setting [4] is: at 28.7 µM (top of the series), parasite line A.
Setting [5] is: at 28.7 µM (top of the series), parasite line B.
Potency is read from the fitted curve at half-maximal effect.

Consider `Cc1c(N(C)CS(=O)(=O)O)c(=O)n(-c2ccccc2)n1C`, for which the activity, negative = inhibition in test [1] (setting [2]) is 17.9%; in [1] (setting [3]), 23.3%. The Potency entry with 3D7, in the test with 7G8, in the test with AA1029, with AS120, in the test on ATS189 and with ATS95 was “inactive” throughout. Besides, the Potency entry with C2A, with CP185, with CP191, in the test with CP192, in the test on CP194 and in the test with CP201 was “inactive” in each case. For the same compound, the Potency result in the test on CP211, in the test with CP217 and in the test with CP237 was “inactive” each time.

In the case of `CC(O)(P(=O)(O)O)P(=O)(O)O`, the activity, negative = inhibition is 10.5% in test [1] (setting [4]) and 4.89% in test [1] (setting [5]). Moreover, the Potency entry with 3D7, in the test with 7G8, in the test on AA1029, in the test on AS120, in the test with ATS189 and in the test with ATS95 was “inactive” each time. Moreover, the Potency entry in the test on C2A, in the test on CP185, with CP191, in the test with CP192, with CP194 and in the test on CP201 was “inactive” in each case. Further, the Potency result with CP211, with CP215, in the test with CP217 and with CP237 was “inactive” in each case.

As to `COc1cc(OC)cc(OC)c1`, the activity, negative = inhibition in test [1] (setting [4]) is 14.7%; in test [1] (setting [5]) it was 2.05%. The Potency entry in the test with 3D7, in the test with 7G8, in the test with AA1029, with AS120, in the test on ATS189 and in the test on ATS95 was “inactive” throughout. Further, the Potency result with C2A, in the test on CP185, in the test on CP191, in the test on CP192, in the test with CP194 and in the test on CP201 was “inactive” each time. In addition, the Potency entry with CP211, with CP215, with CP217 and with CP237 was “inactive” in each case.

As for `Oc1ccc(Cl)cc1Sc1cc(Cl)ccc1O`, the activity, negative = inhibition in test [1] (setting [4]) was 0.98%; in test [1] (setting [5]), -24.8%. Further, the Potency result in the test on 3D7, in the test with AA1029, in the test with ATS189, in the test on ATS95, in the test with C2A and in the test on CP185 was “inactive” throughout. Moreover, the Potency entry with CP191, in the test with CP192, in the test with CP201, in the test on CP211 and with CP237 was “inactive” throughout. Besides, in the test on 7G8, the Potency is 12.6 µM (active).

Regarding `Cc1c(C(N)=O)cc([N+](=O)[O-])cc1[N+](=O)[O-]`, the activity, negative = inhibition was -7.97% in test [1] (setting [4]) and -2.31% in test [1] (setting [5]). Moreover, the Potency result in the test with 3D7, in the test on 7G8, with AA1029, with AS120, in the test on ATS189 and in the test on ATS95 was “inactive” throughout. Further, the Potency entry with C2A, in the test on CP185, in the test on CP191, in the test on CP194, in the test with CP201 and in the test with CP203 was “inactive” throughout. Further, the Potency entry in the test with CP211, in the test on CP215, in the test on CP217 and in the test with CP237 was “inactive” each time.

In the case of `CCOC(=O)c1cccc(N)c1`, the activity, negative = inhibition is 6.66% in [1] (setting [4]) and 6.86% in test [1] (setting [5]). For the same compound, the Potency result in the test with 3D7, in the test on 7G8, in the test with AA1029, in the test on AS120, in the test with ATS189 and with ATS95 was “inactive” each time. For the same compound, the Potency result in the test on C2A, with CP185, in the test with CP191, in the test with CP217 and in the test on CP237 was “inactive” throughout.

With `O=C(OCCOCCO)c1ccccc1Nc1cccc(C(F)(F)F)c1`, the activity, negative = inhibition was 9.49% in [1] (setting [2]) and 3.82% in test [1] (setting [3]). Moreover, the Potency result in the test with 3D7, with 7G8, in the test with AA1029, with AS120, in the test on ATS189 and in the test with ATS95 was “inactive” throughout. Moreover, the Potency result with C2A, with CP185, with CP191, with CP192, with CP194 and with CP201 was “inactive” throughout. The Potency result with CP211, with CP215, in the test with CP217 and in the test with CP237 was “inactive” each time.

Turning to `O=C1OC(c2ccc(O)cc2)(c2ccc(O)cc2)c2ccccc21`, the figures for the activity, negative = inhibition in test [1] (setting [4]) and in test [1] (setting [5]) were -7.68% and 10.2%, respectively. The Potency entry in the test on 3D7, in the test with 7G8, in the test on AA1029, in the test on AS120, with ATS95 and in the test with C2A was “inactive” each time. The Potency result with CP185, in the test on CP191, with CP194, in the test on CP201, in the test with CP211 and in the test on CP215 was “inactive” throughout. Also, the Potency result in the test on CP217 and in the test on CP237 was “inactive” each time.

Turning to `CC(C)(Oc1ccc(Cl)cc1)C(=O)O`, the values for the activity, negative = inhibition in test [1] (setting [4]) and in [1] (setting [5]) were 5.47% and 14.8%, respectively. Moreover, the Potency result in the test on 3D7, in the test on 7G8, with AA1029, in the test on AS120, with ATS189 and in the test on C2A was “inactive” throughout. In addition, the Potency result in the test with CP185, in the test with CP191, in the test with CP192, in the test on CP194, in the test on CP201 and in the test on CP203 was “inactive” throughout. For the same compound, the Potency entry with CP211, in the test with CP215, in the test on CP217 and in the test with CP237 was “inactive” in each case.

Take `C[C@H]1C[C@H]2[C@@H]3CCC4=CC(=O)C=C[C@]4(C)[C@@]3(Cl)[C@@H](O)C[C@]2(C)[C@@]1(O)C(=O)CO`: the figures for the activity, negative = inhibition in test [1] (setting [4]) and in [1] (setting [5]) were 2.21% and 13.1%, respectively. Also, the Potency entry in the test on 3D7, with AA1029, in the test on AS120, with ATS189, in the test with ATS95 and in the test with C2A was “inactive” in each case. Further, the Potency entry with CP185, in the test on CP191, in the test with CP192, in the test with CP194, with CP201 and with CP211 was “inactive” throughout. The Potency result in the test on CP215, in the test on CP217 and in the test with CP237 was “inactive” in each case.

In the case of `c1ccc(OCc2ccc(CCCN3CCOCC3)cc2)cc1`, the values for the activity, negative = inhibition in test [1] (setting [4]) and in test [1] (setting [5]) were 3.42% and 8.4%, respectively. The Potency entry with 3D7, in the test on AA1029, with AS120, in the test on ATS189, in the test with ATS95 and with C2A was “inactive” throughout. In addition, the Potency result in the test with CP185, with CP191, in the test on CP192, in the test with CP194, in the test on CP201 and in the test on CP203 was “inactive” each time. Besides, the Potency result in the test on CP211, with CP215, with CP217 and in the test on CP237 was “inactive” in each case.

Take `Oc1c(I)cc(Cl)c2cccnc12`: the Potency is 8.91 µM (active) in test [1] (parasite line A); 8.91 µM (active) in test [1] (parasite line B); 10 µM (active) in the test with AS120; 12.6 µM (active) in the test with ATS189; 11.2 µM (active) in the test with C2A; 11.2 µM (active) with CP185. The Potency in the test with CP191 is 11.2 µM (active); in the test with CP217, 8.91 µM (active). Moreover, the Potency entry in the test with 3D7, with ATS95, in the test on CP194, with CP201, in the test on CP211 and in the test on CP237 was “inactive” each time.

For the compound `CCN1CCC[C@H]1CNC(=O)c1c(OC)ccc(Br)c1OC`, the values for the activity, negative = inhibition in test [1] (setting [4]) and in test [1] (setting [5]) were 12.1% and 10%, respectively. The Potency result with 3D7, in the test on 7G8, in the test with AS120, in the test on ATS189, in the test on ATS95 and in the test with C2A was “inactive” in each case. Moreover, the Potency entry in the test with CP185, in the test with CP191, in the test on CP192, with CP194, in the test with CP201 and with CP203 was “inactive” throughout. For the same compound, the Potency entry with CP211, in the test on CP215 and in the test on CP217 was “inactive” each time.

Consider `CN1CCN(CCCN2c3ccccc3Sc3ccc(S(=O)(=O)N(C)C)cc32)CC1`, for which the activity, negative = inhibition in test [1] (setting [2]) was 5.01%; in [1] (setting [3]) it was -5.83%. The Potency in the test with 7G8 was 0.891 µM (active); in the test with ATS189, 3.55 µM (active); with CP191, 3.98 µM (active); in the test on CP217, 3.98 µM (active); in the test with CP237, 3.98 µM (active). In addition, the Potency entry in the test with AA1029, with CP185, with CP192, in the test on CP194, with CP201 and with CP211 was “inactive” each time.
